# According to publication PMC4336329 (PLoS ONE, 2015):
# In all, about 310,000 compounds went through this assay and about 14,000 (4.5%) showed an effect of 50% or more. Effects have a minus sign here. The list comes from a sample in which strong results are over-represented; it also holds similar structures and randomly drawn compounds.
# Target: human ether-à-go-go-related gene (hERG) potassium channel (human, UniProt Q12809)
# Experiment: primary screen, population patch clamp on CHO cells stably expressing hERG; higher = less effect of the substance
# 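Also: peak tail current of the secondary pulse compared with the same well before compound.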
# human ether-à-go-go-related gene (hERG) potassium channel, sequence (Q12809 whole entry, looked up): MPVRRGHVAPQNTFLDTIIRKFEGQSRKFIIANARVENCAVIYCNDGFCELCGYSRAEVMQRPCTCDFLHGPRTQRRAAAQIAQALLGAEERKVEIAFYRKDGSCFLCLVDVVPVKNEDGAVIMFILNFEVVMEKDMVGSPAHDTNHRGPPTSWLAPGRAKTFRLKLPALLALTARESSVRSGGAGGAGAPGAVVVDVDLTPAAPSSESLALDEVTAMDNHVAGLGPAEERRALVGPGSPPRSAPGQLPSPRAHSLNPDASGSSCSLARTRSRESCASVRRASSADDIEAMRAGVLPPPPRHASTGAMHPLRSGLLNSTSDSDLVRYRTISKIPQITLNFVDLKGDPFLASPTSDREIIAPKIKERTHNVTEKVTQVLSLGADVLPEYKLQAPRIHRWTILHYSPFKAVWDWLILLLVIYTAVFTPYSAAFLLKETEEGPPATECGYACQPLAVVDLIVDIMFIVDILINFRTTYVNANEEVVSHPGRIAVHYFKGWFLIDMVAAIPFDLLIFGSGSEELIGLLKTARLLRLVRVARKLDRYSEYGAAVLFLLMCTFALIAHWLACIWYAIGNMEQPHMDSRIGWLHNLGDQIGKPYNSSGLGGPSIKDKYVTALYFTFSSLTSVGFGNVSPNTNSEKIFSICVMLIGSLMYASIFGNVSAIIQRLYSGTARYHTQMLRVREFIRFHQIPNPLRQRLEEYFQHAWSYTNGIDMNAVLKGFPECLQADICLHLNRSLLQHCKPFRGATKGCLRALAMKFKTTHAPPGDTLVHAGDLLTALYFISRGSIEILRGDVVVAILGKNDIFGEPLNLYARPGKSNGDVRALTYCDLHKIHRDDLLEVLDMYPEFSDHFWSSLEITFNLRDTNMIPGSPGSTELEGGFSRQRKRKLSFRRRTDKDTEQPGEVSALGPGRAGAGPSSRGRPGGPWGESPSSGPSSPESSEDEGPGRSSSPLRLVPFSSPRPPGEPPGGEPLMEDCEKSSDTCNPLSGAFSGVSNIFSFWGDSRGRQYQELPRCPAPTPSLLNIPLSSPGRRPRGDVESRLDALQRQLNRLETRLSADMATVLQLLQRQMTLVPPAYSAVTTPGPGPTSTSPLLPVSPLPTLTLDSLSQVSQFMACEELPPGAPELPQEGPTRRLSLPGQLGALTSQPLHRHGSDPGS
row,Compound,"hERG current change (%, negative = inhibition) at 10uM [%]"
1,C=CCOc1ccccc1CNCc1cccnc1.Cl,12.6
2,C=CCN(c1ccccc1)S(=O)(=O)c1cccc(C(=O)NCC(c2ccccc2OC)N2CCCC2)c1 (stereo not drawn),-70.5
3,OCC1CCCN(Cc2cn(Cc3ccccc3)nc2-c2cc3ccccc3o2)C1 (stereo not drawn),-41.9
4,Cc1ccc2c(c1)c1c(n2CC(O)CNC2CCCCC2)CCCC1.Cl (stereo not drawn),-37.4
5,CCN1CCN(Cc2ccc(NC(=O)c3ccc(C)c(NC(=O)N4CCNC4=O)c3)cc2C(F)(F)F)CC1.O=C(O)C(F)(F)F,3.66
6,COc1ccc(CCNC(=O)C(=O)NCC2OCCN2S(=O)(=O)c2ccc(Br)cc2)cc1 (stereo not drawn),-7.02
7,COc1ccc(-n2cc(-c3ccccc3)c3c(N4CCOCC4)ncnc32)cc1,22.5
8,O=C(Nc1ccccc1N1CCCC1)c1cc(S(=O)(=O)N2CCOCC2)ccc1Cl,-34.5
9,N#Cc1nc(COc2ccccc2Cl)oc1NCc1cccnc1,-51.2
10,CSc1ccc(/C=C(/NC(=O)c2ccccc2)C(=O)NCCCn2ccnc2)cc1,-60.8
11,CCOC(=O)c1cc(C)n(S(=O)(=O)c2ccc(C)cc2)c1C,-2.18
12,CCOC(=O)CC(=O)Nc1ccsc1C(N)=O,15.9
13,O=C(C1CCC1)N1CCN(c2ccc(Cl)cc2)CC1,-5.33
14,COc1ccccc1N(CC(=O)NC1CCCC1)C(=O)C1(C)CC(=O)N=C2C=CC(C)=CN21 (stereo not drawn),12.5
15,O=C(NCC(=O)N1CCN(c2ccccn2)CC1)c1ccc(Br)o1,-15.3
16,c1ccc(CSc2ccc(-c3cccnc3)nn2)nc1,6.82
17,COc1ccccc1N1CCN(C(=O)Cn2c(=O)[nH]c3ccsc3c2=O)CC1,-1.18
18,O=C(NCc1ccncc1)c1cc(S(=O)(=O)N2CCOCC2)c(Cl)cc1Cl,-13.3
19,O=C(Nc1cccc(F)c1)c1ccc2ncsc2c1,9.49
20,S=C(NCc1ccco1)N1CCN(Cc2ccco2)CC1,1.76
21,COc1cccc(C(=O)Nc2c3c(nn2-c2ccc([N+](=O)[O-])cc2)CS(=O)(=O)C3)c1,-53.8
22,CCN(CC)CCOc1nnc(-c2ccc(C)cc2)c2ccccc12,-67.7
23,O=C(c1ccccc1F)N1CCC(N2CCCCCC2)CC1,-10.3

row,Compound,"hERG current change (%, negative = inhibition) at 10uM [%]"
1,CCCOC(=O)CC1C(=O)NCCN1Cc1ccc(F)cc1 (stereo not drawn),3.35
2,COc1cccc(CNn2c(-c3cccc(C)c3)nc3ccccc3c2=O)c1,-9.77
3,CCC(C)(C)NC(=O)CSc1nc(Cc2ccccc2)nc2ccccc12,11.5
4,COc1cc2c(cc1OC)C1(CCCC1)CNC2c1cccc([N+](=O)[O-])c1 (stereo not drawn),-43.3
5,O=C(Nc1ccccc1)N1CCCc2ccccc21,-79.2
6,CN(C)S(=O)(=O)c1ccc(NC(=O)COC(=O)CC2CC3CCC2C3)cc1 (stereo not drawn),-9.56
7,Cc1ccc(C2NC(=O)c3c(sc4c3CCN(C)C4)N2)s1 (stereo not drawn),-36.8
8,O=C(CSc1nc(Nc2ccccc2)nc(N2CCOCC2)n1)Nc1ccc([N+](=O)[O-])cc1,9.65
9,Cc1cccc(NC(=S)N(CCCN2CCOCC2)Cc2ccccn2)c1,-22.3
10,COC(=O)c1cc(OC)c(OC)cc1NC(=O)Cc1cccs1,0.709
11,Cl.O=C(Cc1ccc(Cl)cc1)NCCN1CCCC1,-21.9
12,O=C(NCCc1c[nH]c2ccccc12)C1CCN(S(=O)(=O)c2ccc(F)cc2)CC1,-28.3
13,CN(CC(=O)Nc1ccc(Cl)cc1)CC(=O)Nc1cc(Cl)ccc1C#N,-38.4
14,Cc1ccc(-c2cc(C(=O)N3CCCc4ccccc43)no2)cc1,-75.6
15,O=C(Oc1ccc(-c2nc(-c3ccccn3)no2)cc1)c1ccccc1,7.73
16,CCCCON1C(=O)c2cccc3cccc(c23)C1=O,-4.38
17,O=C(Nc1ccc(Cl)cc1)Nc1cc(S(=O)(=O)N2CCOCC2)ccc1N1CCCC1,-54.5
18,COc1ccc([C@@H]2[C@H]3C(=O)N(c4cccc(C(F)(F)F)c4)C(=O)[C@H]3ON2C)cc1,-12.1
19,COc1ccc(-c2csc(NC(=O)C3CC(=O)N(Cc4ccco4)C3)n2)cc1 (stereo not drawn),-70.4
20,COCCCn1c(SCC(=O)NC2CCCCC2)nnc1-c1ccco1,-3.26
21,CCOc1c(Cl)cc(CNCc2ccccn2)cc1OC.Cl,-18.7
22,COc1ccc(C2NS(=O)(=O)OCC2C)cc1 (stereo not drawn),16.4
23,NC(=O)CSc1nnc(-c2cccs2)n1-c1ccccc1,10.2

row,Compound,"hERG current change (%, negative = inhibition) at 10uM [%]"
1,O=C(NCC(c1cccs1)N1CCOCC1)c1ccc(Cl)c([N+](=O)[O-])c1 (stereo not drawn),-31.9
2,Nc1ccc(Oc2ccc([N+](=O)[O-])cc2[N+](=O)[O-])cc1,-37.7
3,CCCOc1ccc(N2C(=O)CC(NCc3cccs3)C2=O)cc1 (stereo not drawn),-18.6
4,C/C(=N\NC(=O)c1cc(-c2cccnc2)nc2ccccc12)c1ccccc1O,0.355
5,CCn1cc(CN2CCC(n3nccc3NC(=O)c3cccc(F)c3)CC2)cn1,-6.71
6,Cc1nnc(NC(=O)c2ccc(S(=O)(=O)N3CCc4ccccc4C3)cc2)o1,8.81
7,COc1ccc(/C=N/NC(=O)c2ccoc2C)cc1O,-4.47
8,C=CCn1c(SCC(=O)NCc2ccco2)nc2sc(C)c(C)c2c1=O,3.62
9,O=C(/C=C/c1ccc(Cl)cc1)NC1CCS(=O)(=O)C1 (stereo not drawn),-58.7
10,CC1CCN(CCCNC(=O)CCNC(=O)Cn2cnc3ccccc3c2=O)CC1,20.5
11,CCCNC(=O)C1(CC2CC(c3ccccc3)=NO2)CCN(C(=O)c2ccccc2)CC1 (stereo not drawn),-68.9
12,COc1ccc(NC(=O)Cn2nnc(C(=O)NCc3ccc4c(c3)OCO4)c2N)c(OC)c1,18.1
13,COc1ccc(S(=O)(=O)N2CCC3(CC2)CC(=O)c2ccccc2O3)cc1,-24.8
14,CCN(CC(=O)Nc1ccc(NC(C)=O)cc1)C(=O)c1ccc(NC2CC2)c([N+](=O)[O-])c1,-46.1
15,Fc1cccc(Cl)c1Cn1nnc(-c2ccc3c(c2)OCO3)n1,-1.37
16,CCC(c1nnnn1Cc1ccccc1)N1CCN(C(=O)c2ccco2)CC1 (stereo not drawn),-36.3
17,CCN(CC(=O)Nc1ccccc1C(=O)Nc1ccccc1)Cc1nc2ccccc2c(=O)[nH]1,-75.6
18,N=c1c2c(-c3ccccc3)c(-c3ccccc3)n(Cc3ccco3)c2ncn1CCCO,-68.5
19,C=CCNCCCOc1ccc(Cl)cc1Br.O=C(O)C(=O)O,-42.6
20,CC(C(O)c1ccc(O)cc1)N1CCC(Cc2ccccc2)CC1.O.O=C(O)C(O)C(O)C(=O)O (stereo not drawn),-65.4
21,O=C(CCC(=O)OCC(=O)c1ccccc1)Nc1cccc(Cl)c1,21.5
22,Cc1c(Nc2c3ccccc3nc3ccccc23)c(=O)n(-c2ccccc2)n1C,-71
23,O=C(CN1CCN(S(=O)(=O)c2ccc(Br)cc2)CC1)Nc1ccc2c(c1)OCCO2,-27.9

row,Compound,"hERG current change (%, negative = inhibition) at 10uM [%]"
1,Cc1ccc(CN2CCN(Cc3ccc4ncccc4c3)CC2CCO)cc1 (stereo not drawn),-58.9
2,CCN1C=C(Cc2cccs2)C2=C(C1)C(c1cccs1)C(C#N)=C(N)O2 (stereo not drawn),-16.8
3,COc1ccc(C(=O)N2CCCC2(C#N)c2ccccc2)cc1[N+](=O)[O-] (stereo not drawn),-41
4,Cc1cc(C(=O)N2CCc3ccccc3C2)n[nH]1,5.11
5,FC(F)(F)c1nnc2c(Sc3ccc(Cl)cc3)nc3ccccc3n12,13.5
6,Cc1ccccc1-n1c(-c2ccc(Br)o2)n[nH]c1=S,13.5
7,Cc1cc(C)n(-c2ccc(C(F)(F)F)cc2[N+](=O)[O-])n1,1.78
8,CCC(Sc1nnc(C)c(=O)[nH]1)C(=O)Nc1cccc2ccccc12 (stereo not drawn),10
9,O=C(Nc1ccccc1)OC(CN1CCCCC1)C(F)(F)F (stereo not drawn),6.17
10,Cc1cc(C(C)(C)C)ccc1OCCOCCN1CCCC1,-44.5
11,CCOCCCN(C)C1CCN(C(=O)c2oc3ccccc3c2NC(=O)Cc2ccc([N+](=O)[O-])cc2)CC1,-81.5
12,Cc1cc(C)cc(OCC(O)CN2CCN(C(=O)c3ccco3)CC2)c1 (stereo not drawn),-43.7
13,COC(=O)c1ccc(CN2CCN(CCCc3ccccc3)C(CCO)C2)cc1 (stereo not drawn),-64.1
14,O=C(Nc1cc(Cl)ccc1-n1cncn1)c1ccc(F)c(S(=O)(=O)N2CCOCC2)c1,-44.6
15,O=C(NCc1ccc(Cl)cc1)C1CCN(S(=O)(=O)c2cc([N+](=O)[O-])ccc2Cl)CC1,-59
16,CC1=C(C(=O)OCC(Cl)(Cl)Cl)N2C(=O)C(NC(=O)Cc3ccccc3)C2SC1 (stereo not drawn),15.5
17,CN1C(CC(=O)Nc2ccc(Cl)cc2Cl)c2ccccc2CC1(C)C (stereo not drawn),-76.7
18,O=C(O)c1cc(NC(=O)c2cccc(C(=O)Nc3cc(C(=O)O)cc(C(=O)O)c3)c2)cc(C(=O)O)c1,15.8
19,CN(Cc1ccccc1)C(=O)c1[nH]cnc1C(=O)NCc1ccc(CNC(=O)OC(C)(C)C)cc1,-6.68
20,CCn1cc(/C=C(\NC(=O)c2ccccc2OC)C(=O)NCCCN2CCOCC2)c2ccccc21,-7.61
21,CCCCNC(=O)CCn1nc(-c2ccc(Cl)cc2)ccc1=O,-23.4
